Screens deposited in PubChem BioAssay by National Center for Advancing Translational Sciences (NCATS).
An excerpt weighted towards active compounds, which were near 12% of everything screened.
HP1b binding inh: inhibitors of HP1-beta chromodomain binding to methylated histone tails; P83916; AlphaScreen HP1-beta / biotin-H3K9me3 peptide binding; Potency, µM (top dose mostly 114 µM), for inactives: at the top dose activity change, negative = inhibition, hits mostly inhibitors; 390,000 tested, 0.56% active; AID 540317; also: nearly all actives have a fitted effect of over 70% in size
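HP1-beta protein (50 nM final) preincubated 30 min at room temperature with biotinylated H3(1-18)K9me3 peptide (50 nM) in PBS pH 7.4, 0.01% Tween-20, then compound added for 30 min. AlphaScreen streptavidin donor/nickel chelate acceptor beads (10 ug/mL final), 30 min dark, luminescence read.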
G9a block: G9a (human) methyltransferase inhibition. Q96KQ7. G9a H3K9 monomethylation, AlphaScreen, 2 h. Potency, µM (highest dose often 102 µM), inactives show top-dose activity, negative = inhibition, most hits filed as inhibitors. 350,000 tested, 8.8% active. AID 504332; also: % is scaled to controls: 0 for no effect and ±100 for the full control effect; nearly all actives have a fitted effect of over 75% in size
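Readings reflect AlphaScreen signal from monomethyl-H3K9 antibody detection. HMT at 20 nM; substrate b-H3K9 500 nM; cofactor SAM 20 uM; 2 h RT reaction; compounds tested as titrations in qHTS with 15 min preincubation.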
Sfp PPTase inh: blocks B. subtilis Sfp PPTase activity. Q9F4F7. Biochemical Sfp PPTase activity, qHTS. Potency, µM, without a hit: largest response in the series, negative = inhibition, usual class: inhibitors. 310,000 tested, 3.5% active;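 also: the enzyme is Sfp with the accession as filed and its product quenches rhodamine fluorescence; 0% = enzyme reaction without inhibitor and -100% = no enzyme wells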
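Fluorescence-quenching assay: 15 nM Sfp-PPTase preincubated 15 min at room temperature with compound, then 5 uM rhodamine-CoA and 12.5 uM BHQ-2-labelled YbbR peptide added. Fluorescence (ex 525/em 598 nm) read at start and after 30 min; difference gives rate.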
BAZ2B block: BAZ2B (human) inhibition; 360,000 tested, 4.4% active; AlphaScreen BAZ2B-H3K14Ac peptide displacement; Q9UIF8; Potency, µM (doses to about 114 µM), for inactives: at the top dose activity change, negative = inhibition, most hits filed as inhibitors; also: % is scaled to controls: 0 for no effect and ±100 for the full control effect; nearly all actives have a fitted effect of over 60% in size
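AlphaScreen displacement: compounds (up to 110uM) incubated 30 min at room temperature with a preformed 50 nM BAZ2B/50 nM biotinylated H3K14Ac peptide complex in PBS pH 7.4 with Tween-20. Donor and acceptor beads at 10 ug/mL final added, 20 min light-protected before reading.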
JMJD2A Tudor: inhibitors of human JMJD2A Tudor domain. AlphaScreen JMJD2A-Tudor / H3K4me3 peptide binding. O75164. 390,000 tested, 4.4% active. Potency, µM (doses to about 114 µM), for inactives: at the top dose activity change, negative = inhibition, actives largely listed as inhibitors; also: % is scaled to controls: 0 for no effect and ±100 for the full control effect; nearly all actives have a fitted effect of over 50% in size
Target sequence (O75164 whole entry, looked up, the tested form may be a part): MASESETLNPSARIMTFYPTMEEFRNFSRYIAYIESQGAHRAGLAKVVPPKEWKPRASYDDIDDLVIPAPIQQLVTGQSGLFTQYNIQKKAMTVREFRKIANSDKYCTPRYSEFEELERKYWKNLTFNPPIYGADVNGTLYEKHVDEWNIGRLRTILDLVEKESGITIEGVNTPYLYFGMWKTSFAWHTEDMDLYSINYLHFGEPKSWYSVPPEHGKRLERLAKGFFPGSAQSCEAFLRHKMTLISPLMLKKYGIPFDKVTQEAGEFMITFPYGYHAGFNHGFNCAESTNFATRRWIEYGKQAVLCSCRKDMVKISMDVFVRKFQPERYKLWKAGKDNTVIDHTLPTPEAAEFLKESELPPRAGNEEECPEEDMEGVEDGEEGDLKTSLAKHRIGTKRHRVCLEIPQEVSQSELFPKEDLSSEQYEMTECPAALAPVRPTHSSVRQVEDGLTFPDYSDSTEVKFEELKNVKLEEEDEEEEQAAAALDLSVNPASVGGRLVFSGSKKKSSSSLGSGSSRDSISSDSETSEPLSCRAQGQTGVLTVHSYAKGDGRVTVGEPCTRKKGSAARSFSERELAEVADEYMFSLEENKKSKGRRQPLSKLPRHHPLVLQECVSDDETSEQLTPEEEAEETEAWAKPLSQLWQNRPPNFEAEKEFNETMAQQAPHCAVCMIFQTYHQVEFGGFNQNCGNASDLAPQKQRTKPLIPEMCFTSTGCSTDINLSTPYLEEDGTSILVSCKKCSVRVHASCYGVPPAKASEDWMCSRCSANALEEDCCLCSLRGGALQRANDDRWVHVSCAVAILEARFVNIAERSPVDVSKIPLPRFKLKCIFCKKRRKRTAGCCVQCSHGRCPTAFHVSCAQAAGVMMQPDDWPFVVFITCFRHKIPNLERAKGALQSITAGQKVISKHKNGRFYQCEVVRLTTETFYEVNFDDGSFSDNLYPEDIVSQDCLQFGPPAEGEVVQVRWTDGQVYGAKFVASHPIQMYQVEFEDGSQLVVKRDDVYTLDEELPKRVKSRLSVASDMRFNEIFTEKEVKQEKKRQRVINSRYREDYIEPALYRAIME
L3MBTL1 inh: inhibitors of human L3MBTL1. 230,000 tested, 0.66% active. Q9Y468. Potency, µM (series often up to 57.1 µM), without a hit: at the top dose activity, negative = inhibition, most hits filed as inhibitors. AlphaScreen L3MBTL1–H3K9me1 peptide binding; also: % is scaled to controls: 0 for no effect and ±100 for the full control effect; nearly all actives have a fitted effect of over 60% in size
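First, the protein-peptide complex forms for 30 min at room temperature (L3MBTL1 50 nM, biotinylated H3K9me1 peptide 75 nM). Next, compounds are pin-transferred and incubated 30 min. Finally, AlphaScreen beads are added and read after 30 min.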
* = called active by the depositor; ? = inconclusive; · = not tested or not shown; [ ] = remark or other dose. Calls follow the shape of the dose curve; as a rule, active = well fitted curve in the direction sought with a large enough effect; inconclusive = small, poorly fitted or top-dose-only effect, or another doubt; inactive = no such curve, though single readings can be large; an effect the other way counts as inactive or inconclusive. Potency is read from the fitted curve at half-maximal effect.

SMILES	HP1b binding inh	G9a block	Sfp PPTase inh	BAZ2B block	JMJD2A Tudor	L3MBTL1 inh
CCCCn1c(-c2cccnc2)nc2cc3[nH]c(=O)c(C(C)C)nc3cc21	47%	?	2%	-6%	-12%	-4%
COc1ccc(CN2C(=O)c3cccnc3C2=O)cc1S(=O)(=O)NCc1ccc(C)cc1	52%	-24%	15%	79µM*	-14%	·
CN1CCc2nc(SCC(=O)Nc3ccc(OC(F)(F)F)cc3)c(C#N)c(-c3cccs3)c2C1	-36%	-17%[59 µM]	50µM*	-4%	?	17%
CCC1CN(CC(=O)NCc2cccc(Br)c2)c2ccccc2S1 (centres undefined)	18%[57 µM]	?	·	-3%	-33%	·
CCOC(=O)c1cnc2ccc(OCC)cc2c1NCc1ccccc1	308%	101%[59 µM]	32µM*	141%	157%	85%
S=C(Nc1ccccc1)c1nc2ccccc2s1	?	?	15%	-38%	40µM*	-16%
COCC(=O)NCc1nc2cccnc2n1Cc1ccc(F)cc1	23%[57 µM]	9%[59 µM]	·	0%	-12%	·
COc1ccccc1CN1C(=O)CNC1=S	15%[57 µM]	-1%	7%	-4%	-12%	·
CCCCn1c(N)c(N(CCOC)C(=O)C2CCCN(C(=O)c3ccc(Cl)cc3)C2)c(=O)[nH]c1=O (centres undefined)	35%	28µM*	·	-9%	-8%	3%
CCc1nn(CC(=O)NCCC(C)C)c(=O)c2cc3occc3n12	-6%	2%[59 µM]	·	-1%	-18%	·
CCc1sc(-c2cc3ccc(O)cc3oc2=O)nc1-c1ccc(C)cc1	95%[57 µM]	·	·	·	87%[57.1 µM]	·
CCOC(=O)c1oc2ccc(OC)cc2c1NC(=O)CN1CCN(C)CC1	20%	-28%	-2%	-2%	-1%	·
CCOC(=O)/C(C#N)=C/c1c(Oc2cccc(C)c2)nc2c(C)cccn2c1=O	30%	26%[59 µM]	89µM*	-1%	-7%	1%
O=C1c2ccccc2C(=O)N1Cc1ccncc1	·	·	·	·	-13%	·
CC(=O)Nc1ccc(C)cc1-c1nc2ccccc2n(Cc2cccc(Br)c2)c1=O	36%	-50%[59 µM]	·	2%	-5%	·
NS(=O)(=O)c1ccc(N/N=C2/CCCCC2C2CCCCC2)c([N+](=O)[O-])c1 (centres undefined)	32µM*	?	8%	10µM*	28µM*	?
O=C(Nc1ccc2c(c1)OCO2)N1CCCc2ccccc21	15%	56µM*	1%	-16%	-7%	-6%
COc1ccc(/C=C/C(=O)NC(=S)Nc2ccc(S(=O)(=O)Nc3nccnc3OC)cc2)cc1	-12%	?	?	-34%	-12%	-10%
O=c1oc2ccccc2n1CCn1c2ccccc2c2nc3ccccc3nc21	51%	20µM*	15%	0%	-19%	-8%
CC(C)c1ccc(C2(C)NC(=O)N(C(C)C(=O)Nc3ccc(N4CCOCC4)cc3)C2=O)cc1 (centres undefined)	36%	56µM*	·	-32%	-25%	-2%
Cc1cc(/C=C(\C#N)C(=O)O)c(C)n1CC1CCCO1 (centres undefined)	?	?	19%	-31%	14µM*	0%
Cn1cccc1C(=O)N1CCC2(CC1)CN(c1ccncc1)C2	·	39%[12.7 µM]	7%	·	·	·
CC(Sc1nc(N2CCOCC2)c2c(c1C#N)CC(C)(C)OC2)C(=O)O (centres undefined)	18%	50µM*	-16%	-12%	-6%	·
CCCCn1c(=N)n(CC(O)c2ccccc2)c2ccccc21 (centres undefined)	5%	·	?	-2%	-11%	·
CN1Cc2c(N3CCOCC3)nc(SCCC#N)c(C#N)c2CC1(C)C	5%	5%[12.7 µM]	7%	-4%	-18%	10%
CN(c1ccc(Cl)cc1)S(=O)(=O)c1nnc(NC(=O)c2ccco2)s1	2%	-72%	21%	-33%	-40%	·
COc1ccc(C(=O)CSc2nnc(-c3ccco3)n2CC2CCCO2)cc1 (centres undefined)	61%	-13%[59 µM]	45µM*	5%	-8%	3%
CCOC(=O)COn1c(-c2cccc(Cl)c2)nc2ccc([N+](=O)[O-])cc21	45%	50µM*	-1%	-4%	-8%	4%
CC(=O)OCC(NC(=O)C(CCCCNC(=O)OCc1ccccc1)NC(=O)OC(C)(C)C)C1OC(n2cc(F)c(=O)[nH]c2=O)C(OC(C)=O)C1OC(C)=O (centres undefined)	46%	·	21%	·	-9%	·
